Screening results (PubChem)
An excerpt weighted towards active compounds, which were near 27% of everything screened.
sEH inh: inhibitors of human soluble epoxide hydrolase. P34913. recombinant human sEH enzymatic activity assay. inhibition, % at 2 µM. actives 0.34% (n = 91,000); in the data active means inhibition above about 80%
Target sequence (P34913 whole entry, looked up): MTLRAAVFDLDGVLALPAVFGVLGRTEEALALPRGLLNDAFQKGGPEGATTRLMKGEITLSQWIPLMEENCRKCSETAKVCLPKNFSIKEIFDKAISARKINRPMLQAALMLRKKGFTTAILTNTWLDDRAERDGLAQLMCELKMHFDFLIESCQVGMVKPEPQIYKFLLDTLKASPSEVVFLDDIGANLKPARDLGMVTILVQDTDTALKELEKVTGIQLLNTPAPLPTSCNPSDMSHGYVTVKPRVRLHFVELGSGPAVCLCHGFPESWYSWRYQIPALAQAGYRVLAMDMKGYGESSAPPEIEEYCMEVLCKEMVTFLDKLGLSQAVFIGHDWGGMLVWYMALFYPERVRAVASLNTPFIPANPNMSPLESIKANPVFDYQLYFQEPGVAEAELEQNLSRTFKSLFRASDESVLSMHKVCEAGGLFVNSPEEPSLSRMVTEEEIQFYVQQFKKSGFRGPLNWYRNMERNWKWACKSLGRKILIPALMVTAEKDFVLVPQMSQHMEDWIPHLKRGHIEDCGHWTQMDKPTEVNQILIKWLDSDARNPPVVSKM
CYP2C19 inh: inhibitors of human CYP2C19. P33261. CYP2C19 Supersomes, luciferin-H EGE luminescence, 30 min. inhibition, % at 5 µM. actives 21% (n = 96,000). AID 778;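 active means CYP2C19 inhibition above a set limit at 5 µM in the primary screen, cut at about 50% in these data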;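 further: plate controls were negative control wells for no effect and 2.5 mM tranylcypromine positive control for full effect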
sEH act: activators of human soluble epoxide hydrolase; P34913; purified human sEH enzymatic activity, activator screen; activation, % at 2 µM; actives 0.04% (n = 91,000); AID 717; in the data active means activation above about 37%
CYP2C19 act: cytochrome P450 2C19 (human) activation. AID 1025. activation factor at 5 µM. 96,000 tested, under 10 active. recombinant CYP2C19, luciferin-H EGE luminescence; hits give high values; 0 = fully inhibited enzyme, 1 = untreated enzyme. P33261;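 active means activation factor of at least 2 at 5 µM in the primary screen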;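 further: 0 = wells with 2.5 mM tranylcypromine and 1 = vehicle-only wells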
CYP2C9 activ: increases human cytochrome P450 2C9 activity; activation factor at 5 µM; AID 1024; actives 1.4% (n = 96,000); P11712; recombinant CYP2C9, luciferin-H conversion, luminescence; hits give high values; factor 1 = untreated enzyme, 0 = blocked;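 active means activation factor of 2 or more for CYP2C9 at a 5 µM dose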;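 further: 0 = sulfaphenazole-blocked wells and 1 = vehicle-only wells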
CYP2C9 inh: human CYP2C9 inhibition. actives 20% (n = 96,000). inhibition, % at 5 µM. AID 777. P11712. CYP2C9 Supersomes, luciferin-H conversion, luminescence;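 active means blocking of liver enzyme CYP2C9 beyond about 50% at 5 µM, limit read from the data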
The depositor's hits bear a star; · = not tested or not shown.

SMILES	sEH inh	CYP2C19 inh	sEH act	CYP2C19 act	CYP2C9 activ	CYP2C9 inh
Cc1ccc2cc(CN(Cc3nnnn3Cc3ccco3)CC3CCCO3)c(=O)[nH]c2c1C (stereo not given)	·	82.2*	·	0.2	0.1	86.2*
CCCOc1ccc(-c2nc(C#N)c(N3CCN(CC)CC3)o2)cc1	-21.4	37.5	21.9	0.6	0.7	26.3
Cc1ccc(C)c(N2CCN(S(=O)(=O)c3ccc4c(c3)CCC(=O)N4)CC2)c1	-1.8	35.0	3.1	0.7	0.2	78.5*
Cc1onc(-c2ccccc2Cl)c1C(=O)Nc1sc2c(c1C(N)=O)CCC(C)C2 (stereo not given)	4.5	·	-2.1	·	·	·
CC(/C=N/N1CCN(c2ccccc2)CC1)=C\c1ccco1	10.1	56.3*	-7.5	0.4	0.8	22.6
CCC(C)(C)n1nnnc1C(c1cc2cc(C)cc(C)c2[nH]c1=O)N1CCN(Cc2ccc3c(c2)OCO3)CC1 (stereo not given)	-2.0	25.9	-0.3	0.7	0.2	79.7*
COc1ccc(C(=O)Nc2sc3c(c2C(=O)NCc2ccco2)CCCC3)cc1OC	-18.9	51.0*	19.0	0.5	0.1	85.9*
Cn1nc(-c2ccc(Cl)cc2)c2cc(C(=O)N3CCOCC3)sc21	-2.1	34.3	0.8	0.7	0.8	17.3
CC1Cc2ccccc2N1C(=O)COC(=O)c1cccnc1Cl (stereo not given)	-18.9	53.1*	22.3	0.5	1	3.5
COc1ccc(Cc2nnc(NC(=O)c3ccco3)s2)cc1OC	9.1	3.8	-10.0	1	0.8	19.2
Cc1cccc2c(=O)cc(C)n(CC(=O)N3CCCCC3)c12	1.1	87.9*	0.5	0.1	0.8	23.7
COc1cc(NC(=O)c2ncn[nH]2)cc(OC)c1OC	16.0	·	-16.6	·	·	·
O=S(=O)(NC1CC1)c1ccc(S(=O)(=O)N2CCc3ccccc32)cc1	-8.6	72.4*	5.2	0.3	0.2	81.8*
CCOC(=O)CNC(=O)CSc1nc2nc(C)c(Br)cc2[nH]1	3.9	60.0*	-2.5	0.4	0.4	60.8*
Cc1ccccc1Cn1cnc2c(cnn2C(C)(C)C)c1=O	11.6	67.5*	-12.0	0.3	0.7	26.7
CCC1(C)Cc2ccccc2-c2nc3n(c(=O)c21)CC(C(=O)O)S3 (stereo not given)	-6.3	-0.8	6.8	1	0.3	68.9*
N#CC1=C(N)SC(N)=C(C#N)C1c1c(Cl)cccc1Cl	11.8	89.3*	-11.5	0.1	0	95.1*
c1csc(CNc2nc3ccccc3n2CCN2CCOCC2)c1	-16.9	42.7	17.3	0.6	0.5	50.7*
O=C(COc1ccc(Cl)cc1Cl)N1CCCC1	-10.9	15.3	6.2	0.8	1.1	-11.6
CCn1c(SCC(=O)C(C)(C)C)nnc1-c1ccccc1OC	31.4	18.1	-33.4	0.8	1	-3.2
O=C(CSc1nnc(-c2ccc(F)cc2)o1)Nc1ccccc1N1CCOCC1	1.7	·	4.0	·	·	·
Cc1occc1C(=O)NC1CCCc2ccccc21 (stereo not given)	-8.6	70.9*	4.9	0.3	0.5	47.1
COC(=O)[C@H](CCSC)NC(=O)Nc1ccc(C)cc1	-1.4	60.2*	2.1	0.4	0.9	11.7
CCn1[nH]c(=O)c(=Nc2c(C)n(C)n(-c3ccccc3)c2=O)cc1-c1ccc(Cl)cc1	21.7	4.0	-20.5	1	0.6	40.9
COc1cc2c(cc1OC)C1=NC(=O)CN1C(SCc1ccccc1)=N2	·	-11.3	·	1.1	1.1	-9.5
SMILES	sEH inh	CYP2C19 inh	sEH act	CYP2C19 act	CYP2C9 activ	CYP2C9 inh
C[N+]1(CC(=O)Nc2ccccc2Cl)CCN(C(=O)c2cccs2)CC1	-3.2	-12.0	1.3	1.1	1.1	-15.0
CC(C)CNC(=O)c1cccc(NC(=O)c2ccc(NC(=O)c3ccco3)cc2)c1	3.3	10.5	-2.0	0.9	0.8	21.1
CCOC(=O)CSc1cc(CS(=O)c2ccc(Cl)cc2)nc(-c2ccccc2)n1 (stereo not given)	19.5	100.2*	-19.9	0	0.1	85.2*
O=S(=O)(/C=C/c1ccccc1)Oc1ccccc1	-5.9	78.6*	2.2	0.2	1.1	-7.0
CCOC(=O)C1CCCN(c2c(N3CCc4ccccc4C3)c(=O)c2=O)C1 (stereo not given)	5.7	34.6	-6.5	0.7	0.5	49.8
CC(/C=C1\SC(=S)N(NC(=O)c2ccc(C)cc2)C1=O)=C\c1ccccc1	2.9	18.3	-1.2	0.8	0.4	61.2*
CCc1cc2cc(C)ccc2nc1SCC(=O)N1CCN(C(=O)c2ccco2)CC1	8.8	41.2	-6.9	0.6	0.3	70.3*
